Measurements from PubChem BioAssay (NCATS).
Where “and” joins values, the source holds several entries; their conditions need not be identical. Equal values may be shown once. Inconclusive results are not listed. Entries that show only a call come without a potency. Calls of active or inactive are those of the source. Unless noted, the call rests on the fitted dose curve; in most records, active means well fitted curve in the direction sought with a large enough effect; inconclusive means small, poorly fitted or top-dose-only effect, or another doubt; inactive means no such curve, though single readings can be large; an effect the other way counts as inactive or inconclusive.

Key:
[1] = qHTS assay to identify small molecule inhibitors of chordoma cells - UCH-2 (AID 1259356)
[2] = P-glycoprotein substrates identified in KB-8-5-11 adenocarcinoma cell line, qHTS therapeutic library screen (AID 1346987); further: nearly all actives have a fitted effect of over 65% in size; further: potency means the concentration at half of the fitted maximal effect
Outline: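 In this qHTS, P-gp-rich KB-8-5-11 cells received library compounds across a concentration range. Viability was quantified by luminescence after 72 h at 37 degree C.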

[3] = qHTS profiling of the MIPE4 collection as inhibitors of Plasmodium falciparum (3D7) proliferation (AID 743344; call rule not given here); conditions: P. falciparum 3D7 in erythrocytes, SYBR Green DNA fluorescence, 72 h; at 28.5 µM (top of the series) unless noted
Outline: (§1)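 Parasite DNA was quantified by SYBR Green I fluorescence (ex 485, em 535 nm) after overnight lysis in saponin/Triton buffer at room temperature. Cultures at 0.3% parasitemia and 2.5% hematocrit were first exposed to compound for 72 h at 37 C; signals were normalised to artemisinin (0.29 uM) and vehicle wells.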

[4] = qHTS profiling of the MIPE4 collection as inhibitors of Plasmodium falciparum (DD2) proliferation (AID 743345; call rule not given here); conditions: P. falciparum Dd2 in erythrocytes, SYBR Green DNA, 72 h; at 28.5 µM (top of the series) unless noted
Outline: as §1

[5] = qHTS profiling of the MIPE4 collection as inhibitors of Plasmodium falciparum (DD2) proliferation (Rep 2) (AID 743346; call rule not given here); conditions: P. falciparum Dd2 in erythrocytes, SYBR Green DNA, 72 h; at 28.5 µM (top of the series) unless noted
Outline: as §1

[6] = qHTS profiling of the MIPE4 collection as inhibitors of Plasmodium falciparum (HB3) proliferation (AID 743347; call rule not given here); conditions: P. falciparum HB3 in erythrocytes, SYBR Green DNA, 72 h; at 28.5 µM (top of the series) unless noted
Outline: as §1

[7] = Identifying Small Molecule Inhibitors of Pancreatic Cancer Stem Cells (A2780, Spheroid) (AID 1259357); conditions: Potency: A2780 spheroid viability;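 further: compound exposure lasted 48 h before the ATP luminescence read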; further: potency means the concentration at half of the fitted maximal effect
Outline: (§2)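 Viability is scored by CellTiter-Glo luminescence 48 h after dosing, expressed as percent activity against vehicle and no-cell references. Spheroid formats rely on cells cultured 14 days in stem cell media beforehand.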

[8] = Identifying Small Molecule Inhibitors of Pancreatic Cancer Stem Cells (SN12C, Adherent) (AID 1259358);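 further: cell survival measured after 48 h of compound exposure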; further: potency means the concentration at half of the fitted maximal effect
Outline: (§3)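 Luminescent ATP readout (CellTiter-Glo) quantifies surviving cells after a 48 h drug incubation. Normalization uses DMSO wells as no inhibition and media-only wells as full inhibition; bortezomib served as positive control.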

[9] = Identifying Small Molecule Inhibitors of Pancreatic Cancer Stem Cells (SN12C, Spheroid) (AID 1259360); conditions: Potency: SN12C spheroid viability; further: potency means the concentration at half of the fitted maximal effect
Outline: as §2

[10] = Identifying Small Molecule Inhibitors of Pancreatic Cancer Stem Cells (A278, Adherent) (AID 1259361); further: nearly all actives have a fitted effect of over 35% in size
Outline: as §3

[11] = qHTS profiling for inhibitors of Plasmodium falciparum (HB3) proliferation (AID 743324); conditions: Plasmodium falciparum HB3 blood-stage proliferation; at 28.7 µM (top of the series) unless noted
Outline: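 SYBR Green fluorescence (485 ex/535 em) of lysed cultures, incubated overnight at room temperature in the dark, quantifies parasite DNA. Infected erythrocytes at 0.3% parasitemia and 2.5% hematocrit were exposed 72 h; values normalized to DMSO and 0.29 uM artemisinin controls.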

[12] = Identifying Small Molecule Inhibitors of Pancreatic Cancer Stem Cells (Panc1, Spheroid) (AID 1259359);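 further: potency means the concentration at half of the fitted maximal effect; compound exposure lasted 48 h before reading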
Outline: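 Cytotoxicity read by CellTiter-Glo luminescence after 48 h compound exposure at 37C; percent activity scaled between DMSO-treated cells and cell-free wells. Spheroid formats used cells pre-formed 14 days in stem cell media on hydrogel.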

[13] = Identifying Small Molecule Inhibitors of Pancreatic Cancer Stem Cells (Panc1, Adherent) (AID 1259362); conditions: Potency: viability; further: potency means the concentration at half of the fitted maximal effect
Outline: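 Adherent (2D) versus sphere (3D) formats; spheres generated 14 d in SCM beforehand. Compound transferred by pin tool after 4 h, 48 h incubation, CellTiter-Glo endpoint.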

For `O=C(O)c1cc(=O)c2c3nc4ccccc4oc-3cc(=O)c2[nH]1`, the Potency [1] was “inactive” and the Potency [2] was “inactive”.
In the case of `CCCCC/C=C\C/C=C\CCCCCCCC(=O)O`, the Potency [1] is reported as “inactive” and the Potency [2] is reported as “inactive”.
In the case of `O=C(O)C[C@H](O)C[C@H](O)/C=C/c1c(C2CC2)nc2ccccc2c1-c1ccc(F)cc1`, the Potency [1] is reported as “inactive” and the Potency [2] is reported as 8.2 µM (active) and 5.17 µM (active).
With `C[C@@H]1CCN(C(=O)CC#N)C[C@@H]1N(C)c1ncnc2[nH]ccc12` the parasite growth, % of DMSO control [3] was 84%, the parasite growth remaining, % of DMSO control (lower = more inhibition) [4] was 103% and the parasite growth, % of control (lower = inhibition) [5] was 78.4%. The growth, % of control [6] was 96.8%, the Potency [7] was “inactive” and the Potency [8] was “inactive”. The Potency [9] was “inactive” and the IC50 (viability decrease) [10] was “inactive”.
For `NC(=O)Nc1cc(-c2ccc(CN3CCOCC3)c(F)c2)sc1C(=O)N[C@H]1CCCNC1`, the remaining proliferation (% of control), lower = more inhibition [11] was 2.42%, the Potency [7] was 20.9 µM (active) and the Potency [8] was 0.833 µM (active). The Potency [12] was 9.35 µM (active), the Potency [9] was 16.6 µM (active) and the IC50 (viability decrease) [10] was 0.526 µM (active). The Potency [13] was 0.833 µM (active).
With `CCOc1ccc2c(c1)C(C)=CC(C)(C)N2` the Potency [1] was “inactive” and the Potency [2] was “inactive”.
For `CC(=O)Oc1cc(C)c(OC(C)=O)c2ccccc12`, the Potency [1] was “inactive” and the Potency [2] was “inactive”.
For `C=C1C(=CC=C2CCC[C@@]3(C)[C@@H]2CC[C@H]3[C@H](C)CCCC(C)C)C[C@@H](O)C[C@@H]1O`, the parasite growth, % of DMSO control [3] was 22.5%, the parasite growth remaining, % of DMSO control (lower = more inhibition) [4] was 65.2% and the parasite growth, % of control (lower = inhibition) [5] was 29.8%. The growth, % of control [6] was 19.8% and the Potency [1] was “inactive”.
For `CC1(C)O[C@@H]2C[C@H]3[C@@H]4CCC5=CC(=O)C=C[C@]5(C)[C@H]4[C@@H](O)C[C@]3(C)[C@]2(C(=O)CO)O1`, the Potency [1] was “inactive” and the Potency [2] was “inactive”.
For `CCCC(=O)O[C@]1(C(=O)CCl)[C@H](C)C[C@@H]2[C@H]3CCC4=CC(=O)C=C[C@]4(C)[C@@]3(F)C(=O)C[C@@]21C`, the remaining proliferation (% of control), lower = more inhibition [11] was 1.97%, the parasite growth, % of DMSO control [3] was 7.36% and the parasite growth remaining, % of DMSO control (lower = more inhibition) [4] was 7.93%. The parasite growth, % of control (lower = inhibition) [5] was 32.4%, the growth, % of control [6] was 7.79% and the Potency [1] was “inactive”. The Potency [2] was 13 µM (active).
For `CC(=O)OCC(=O)[C@@]12OC3(CCCC3)O[C@@H]1C[C@H]1[C@@H]3CCC4=CC(=O)C=C[C@]4(C)[C@@]3(F)[C@@H](O)C[C@@]12C`, the Potency [1] was “inactive” and the Potency [2] was “inactive”.
`CC(C)N=c1cc2n(-c3ccc(Cl)cc3)c3ccccc3nc-2cc1Nc1ccc(Cl)cc1` showed a parasite growth, % of DMSO control [3] of 10.9%, a parasite growth remaining, % of DMSO control (lower = more inhibition) [4] of 7.22% and a parasite growth, % of control (lower = inhibition) [5] of 166%. For the same compound, the growth, % of control [6] was 47.5% and the Potency [1] was “inactive”.
In the case of `CC(=O)O[C@]1(C(C)=O)CC[C@H]2[C@@H]3CCC4=CC(=O)CC[C@]4(C)[C@@]3(F)[C@@H](O)C[C@@]21C`, the Potency [1] is reported as “inactive” and the Potency [2] is reported as “inactive”.
In the case of `O=C(O)c1cc(O)c2c(c1)[O][Bi][O]2`, the Potency [1] is reported as “inactive” and the Potency [2] is reported as “inactive”.
For `CC(C)NCC1CCc2cc(CO)c([N+](=O)[O-])cc2N1` (stereo unspecified), the Potency [1] was “inactive” and the Potency [2] was “inactive”.
In the case of `CCC1(Cc2ccc(N)cc2)CCC(=O)NC1=O` (stereo unspecified), the remaining proliferation (% of control), lower = more inhibition [11] is reported as 89.8% [at 57.5 µM], the Potency [7] is reported as “inactive” and the Potency [8] is reported as “inactive”. For the same compound, the Potency [9] was “inactive” and the IC50 (viability decrease) [10] was “inactive”.
With `CCC(=O)OCC(=O)[C@@]1(OC(=O)CC)[C@H](C)C[C@H]2[C@H]3[C@H]([C@@H](O)C[C@@]21C)[C@@]1(C)C=CC(=O)C=C1C[C@H]3Cl` the Potency [1] was “inactive” and the Potency [2] was “inactive”.
In the case of `CC[C@H]1OC(=O)C[C@@H](O)[C@H](C)[C@@H](O[C@@H]2O[C@H](C)[C@@H](O)[C@H](N(C)C)[C@H]2O)[C@@H](CCN2C[C@H](C)C[C@H](C)C2)C[C@@H](C)C(=O)/C=C/C(C)=C/[C@@H]1CO[C@@H]1O[C@H](C)[C@@H](O)[C@@H](OC)[C@H]1OC`, the Potency [1] is reported as “inactive” and the Potency [2] is reported as “inactive”.
